For 6 molecules, outcome and AC50 results are on record in PubChem BioAssay (EPA / NIEHS).

“And” between values parts separate entries of the source, which are not always exact repeats. Equal entries are not always repeated. Results filed as inconclusive are left out. Some compounds were tested as several samples or in several runs, with calls that do not always agree. The source made the active and inactive calls. How the source made its calls, unless noted: active means hit-call score of the fitted dose curve at least 0.9, where 1 is the maximum; inactive means score below 0.9.

A short description of experiment [1]: CCTE_Shafer_MEA_dev_burst_duration_mean: CCTE's Neural Network Formation Assay for Mean Burst Duration, Shafer Lab (AID 2284045). In a few lines:
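Network-formation assay in primary rat cortical neurons; treatment spans twelve days of development. Mean burst duration per well is integrated by trapezoidal AUC and fitted in the loss-of-signal direction against DMSO baseline.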

A short description of experiment [2]: CCTE_Shafer_MEA_dev_interburst_interval_mean: CCTE's Neural Network Formation Assay for Mean Interburst Interval, Shafer Lab (AID 2284046).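 Further: well-mean interburst interval of bursting electrodes as AUC over four recording days; curve fitted for decrease in interburst interval relative to DMSO.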 In a few lines: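 Network formation assay in primary rat cortical cultures, exposed from DIV 0 to 12. Mean interburst interval per well, integrated as AUC over four recordings.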
A short description of experiment [3]: CCTE_Shafer_MEA_dev_inter_network_spike_interval_mean: CCTE's Neural Network Formation Assay for Mean Inter-network Spike Interval, Shafer Lab (AID 2284047). In a few lines: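 Compound was given at plating to primary rat cortical neurons and renewed with full medium changes on DIV 5 and 9. Extracellular activity was recorded on days 5, 7, 9, 12; AUC values were fitted for loss relative to DMSO control.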

Experiment [4] can be described thus: CCTE_Shafer_MEA_dev_network_spike_number: CCTE's Neural Network Formation Assay for Number of Network Spikes, Shafer Lab (AID 2284048).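 Further: synchronized bursts across electrodes counted on days 5 7 9 12 and integrated as AUC.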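 On AC50: fit as a loss of signal meaning fewer network spikes than DMSO.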 In short, it runs like this:
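Extracellular recordings from 16-electrode wells track network formation in rat cortical cultures under continuous treatment from plating. The endpoint is network spike number, expressed as AUC across DIV 5–12 relative to DMSO vehicle.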

The nature of experiment [5]: CCTE_Shafer_MEA_dev_network_spike_peak: CCTE's Neural Network Formation Assay for Mean Number of Electrodes in Network Spike, Shafer Lab (AID 2284049).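 On AC50: fitted for loss of signal meaning fewer electrodes in network spikes than DMSO.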 In short, it runs like this:
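Continuous 12-day exposure of rat cortical cultures, starting at plating, on MEA plates. Endpoint: electrodes participating in network-spike peaks, AUC across DIV 5–12, DMSO as negative control.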

Experiment [6] is described as follows: CCTE_Shafer_MEA_dev_spike_duration_mean: CCTE's Neural Network Formation Assay for Mean Spike Duration, Shafer Lab (AID 2284051).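 Further: mean network spike duration pooled as area under curve over DIV 5 to 12 recordings.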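 On AC50: potency for a decrease in mean network spike duration versus DMSO.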 In short, it runs like this: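 With DMSO as baseline, loss of mean network spike duration was scored from extracellular recordings of rat cortical neurons on MEA plates. Exposure spanned plating to DIV 12; the four recording days were collapsed into one AUC value.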

Experiment [7] can be described thus: CCTE_Shafer_MEA_dev_network_spike_duration_std: CCTE's Neural Network Formation Assay for Standard Deviation of Network Spike Duration, Shafer Lab (AID 2284052).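 Further: area under curve of spike duration SD across recording days 5 to 12; hits are decreases in network spike duration SD versus DMSO vehicle.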 In short, it runs like this: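 Developing networks of rat cortical neurons were exposed over twelve days in vitro on 48-well MEA plates. Trapezoidal AUC of recordings (DIV 5–12) was analysed for signal loss relative to DMSO vehicle.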

Experiment [8] in a line: CCTE_Shafer_MEA_dev_per_network_spike_spike_number_mean: CCTE's Neural Network Formation Assay for Mean Number of Spikes in a Network Spike, Shafer Lab (AID 2284053). In a few lines:
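First, rat cortical cells (1.5 x 10^5/well) were seeded onto MEA wells; second, dosing began at plating and was refreshed on DIV 5 and 9; finally, network-spike spike counts across DIV 5–12 were summarized as AUC.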

Experiment [9] in a line: CCTE_Shafer_MEA_dev_per_network_spike_spike_percent: CCTE's Neural Network Formation Assay for Percent of Spikes in a Network Spike, Shafer Lab (AID 2284054). In a few lines: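 Developing networks of rat cortical neurons are dosed at day 0 and recorded extracellularly four times up to day 12. The endpoint is the area under the curve of percent spikes in network spikes, fitted in the negative direction relative to DMSO.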

Experiment [10] in a line: CCTE_Shafer_MEA_dev_LDH: CCTE's Lactate Dehydrogenase Assay for Cytotoxicity in the Neural Network Formation Assay, Shafer Lab (AID 2284068; active means hit-call score of the fitted dose curve at least 0.9, where 1 is the maximum;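 further: exposure for twelve days from plating with re-dosing on DIV 5 and 9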). In a few lines: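 Developing rat cortical networks on MEA plates are exposed to compound for 12 days from plating. LDH activity is measured spectrophotometrically, with DMSO as baseline.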
Experiment [11] can be described thus: CCTE_Shafer_MEA_dev_AB: CCTE's Alamar Blue Assay for Cytotoxicity in the Neural Network Formation Assay, Shafer Lab (AID 2284083; active means hit-call score of the fitted dose curve at least 0.9, where 1 is the maximum;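 further: resazurin reduction fluorescence as viability of cultured neurons; twelve days of exposure from plating with re-dosing on DIV 5 and 9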). In a few lines: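 Cytotoxicity companion to the developmental MEA: primary rat cortical neurons, 12-day exposure starting day 0, compound refreshed DIV 5 and 9; resazurin fluorescence, fitted against DMSO vehicle.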
Experiment [12] can be described thus: CCTE_Shafer_MEA_dev_mutual_information_norm: CCTE's Neural Network Formation Assay for Mutual Information Normalization, Shafer Lab (AID 2284091).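 On AC50: mutual information between electrodes summarised as area under curve across four recording days; potency is for a decrease in mutual information relative to DMSO.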 In a few lines: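 Exposure of primary rat cortical neurons began at plating and ran to DIV 12, with full media and treatment renewal after DIV 5 and 9 recordings. Mutual information AUC (DIV 5–12) was analysed for loss versus DMSO.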

Experiment [13] in a line: CCTE_Shafer_MEA_dev_correlation_coefficient_mean: CCTE's Neural Network Formation Assay for Mean Correlation Coefficient, Shafer Lab (AID 2284093).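 On AC50: well mean pairwise spike train correlation integrated as AUC over recording days 5 to 12; potency fitted for loss of correlation relative to DMSO vehicle wells.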 In short, it runs like this:
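Extracellular firing from rat cortical networks on 48-well MEAs, DMSO-referenced, negative fitting direction. Compound present from plating to DIV12; mean pairwise correlation per well integrated over DIV5–12 recordings by trapezoidal AUC.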

Experiment [14] in a line: UKN5_HCS_SBAD2_cell_viability: Viability Assessment in the University of Konstanz (UKN) Leist Lab Neurite Outgrowth Assay in human iPSC-derived immature Dorsal Root Ganglia Neurons (UKN5) (AID 2284056). In short, it runs like this:
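iPSC-derived immature peripheral neurons (SBAD2) seeded on Matrigel with CHIR99021, SU5402 and DAPT, dosed 1 h later for 24 h. Viability from Hoechst H-33342 and calcein-AM live staining, high-content imaging; bidirectional fit versus DMSO.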

Experiment [15] can be described thus: UKN5_HCS_SBAD2_neurite_outgrowth: University of Konstanz (UKN) Leist Lab Neurite Outgrowth Assay in human iPSC-derived immature Dorsal Root Ganglia Neurons (UKN5) (AID 2284070). The settings on record: actives raise or lower the signal. In a few lines: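 Neurite area from calcein-AM high-content images after 24 h exposure (staining included), with H-33342 for viability, fitted both directions against DMSO. Cells: thawed immature SBAD2 peripheral neurons, 100.000 cells/cm2, with CHIR99021, SU5402, DAPT; dosing 1 h after seeding.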

A short description of experiment [16]: CCTE_Shafer_MEA_acute_LDH: CCTE's Lactate Dehydrogenase Assay for Cytotoxicity in the Neural Acute Assay, Shafer Lab (AID 2284086; active means hit-call score of the fitted dose curve at least 0.9, where 1 is the maximum;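 further: active means LDH release rises above DMSO vehicle level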). In a few lines:
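LDH released during 40 min compound exposure of primary rat cortical cultures, quantified by absorbance at 490 nm in collected medium. Fitting direction positive versus DMSO vehicle.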

Experiment [17] can be described thus: UKN2_HCS_IMR90_neural_migration: University of Konstanz (UKN) Leist Lab Neural Crest Cell Migration Assay in human induced IMR90 Pluripotent Stem Cells (UKN2) (AID 2284204). The settings on record: actives raise or lower the signal. In a few lines:
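Using a 96-well stopper format with PLO/laminin/fibronectin coating, neural crest cells from iPSC migrate in cytokine-supplemented N2-S medium; after 24 h, chemicals are applied for a further 24 h, then cells are imaged after dye staining.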

Take `CCOP(=S)(OCC)Oc1cc(C)nc(C(C)C)n1`: the outcome in experiment [1], in [2], in [3], in experiment [4], in [5] and in experiment [6] was inactive. Also, the molecule was called inactive in experiment [7], in [8], in experiment [9], in experiment [11], in experiment [12] and in experiment [13]. Besides, the concentration at half-maximal activity (AC50) is 50 µM (active) in experiment [5]; 16.1 µM (active) in [8]; 77 µM (active) in experiment [9]; 50 µM (active) in experiment [10]; 50 µM (active) in experiment [11]; 50 µM (active) in experiment [12]. Besides, the half-maximal activity concentration (AC50) in experiment [13] was 50 µM (active).
Turning to `COP(=O)(OC)C(O)C(Cl)(Cl)Cl` (stereo not given), the result in experiment [1], in experiment [2], in experiment [3], in [4], in experiment [7] and in experiment [15] was inactive. In addition, the half-maximal activity concentration (AC50) in [4] was 2.98 µM (active); in [5], 75.4 µM (active) and 15 µM (active); in experiment [6], 50 µM (active) and 15 µM (active); in [8] it was 50 µM (active) and 15 µM (active); in [9], 50 µM (active) and 15 µM (active); in experiment [14] it was 9.96 µM (active). For the same molecule, the AC50 in experiment [10] is 3.52 µM (active) and 1.47 µM (active); in [11], 50 µM (active) and 1.05 µM (active); in experiment [12], 18.4 µM (active) and 3.54 µM (active); in experiment [13] it was 31.7 µM (active) and 15 µM (active).
For `CN1COCN(Cc2cnc(Cl)s2)C1=N[N+](=O)[O-]`, the outcome in experiment [1], in experiment [2], in experiment [3], in experiment [4], in experiment [5] and in [6] was inactive. Besides, the call in [7], in experiment [8], in [9], in experiment [10], in [16] and in experiment [12] was inactive. Further, the molecule was called inactive in experiment [13].
`CCCSP(=O)(OCC)SCCC`: the result in experiment [1], in experiment [2], in experiment [3], in [4], in experiment [7] and in experiment [17] was inactive. Further, the AC50 in experiment [5] is 50 µM (active) and 29.9 µM (active); in experiment [6], 36.2 µM (active) and 27.2 µM (active); in experiment [8], 15.8 µM (active) and 27.3 µM (active); in [9], 24.3 µM (active) and 26.5 µM (active); in experiment [10], 15.7 µM (active) and 15.4 µM (active); in [11], 20.6 µM (active) and 18.7 µM (active). The concentration at half-maximal activity (AC50) in [12] is 9.23 µM (active) and 14.7 µM (active); in experiment [13] it was 15.8 µM (active) and 20.4 µM (active).
For the molecule `Cc1ccn2nc(S(=O)(=O)Nc3c(F)cccc3F)nc2n1`, the outcome in experiment [16] was inactive.
Consider `CC(C)[C@H](C(=O)O[C@H](C#N)c1cccc(Oc2ccccc2)c1)c1ccc(Cl)cc1`, for which the result in experiment [1], in experiment [3] and in [10] was inactive. The AC50 was 17.9 µM (active) in [2]; 0.703 µM (active) in [4]; 4.07 µM (active) in experiment [5]; 4.47 µM (active) in experiment [6]; 3.72 µM (active) in experiment [8]; 0.732 µM (active) in [9]. Also, the half-maximal activity concentration (AC50) is 0.0209 µM (active) in experiment [11], 0.189 µM (active) in experiment [12] and 0.564 µM (active) in [13].
